Where a name gives a salt, the structure may show the parent alone.

For the assay, the system named is Danio rerio larvae (5 dpf). Put plainly: startle (activity period 16 minus period 15, 20-s interval sound) minus DMSO control (percentage points); higher = stronger startle response than DMSO larvae. The settings on record: 10 µM; exposure time: 3 h pre-incubation + 3 h imaging. As to the method:
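Wild-type 5 dpf zebrafish larvae (n=48 per drug, 96-well plates, 28.5 °C) were exposed to Tocris FDA-approved library compounds at 10 µM (0.1% DMSO) for 3 h before and 3 h during imaging. Images were taken every 6 s during visual (moving coloured lines) and acoustic stimuli, and larvae were tracked with the DeepLabCut-based Z-LaP Tracker. Each behavioural measure is the treated-group mean minus the DMSO vehicle control mean (n=844), in percentage points. This mapping covers compounds with 4-character plate codes.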
As for `CCc1c2c(nc3ccc(OC(=O)N4CCC(N5CCCCC5)CC4)cc13)-c1cc3c(c(=O)n1C2)COC(=O)[C@]3(O)CC`, the startle came to 0.964.

As for `CCCCc1nc(Cl)c(CO)n1Cc1ccc(-c2ccccc2-c2nnn[nH]2)cc1` [Losartan potassium], the startle is -0.225.

`O=C(NCC1CCCCN1)c1cc(OCC(F)(F)F)ccc1OCC(F)(F)F` (stereo not given) [Flecainide acetate]: the startle was determined as 4.84. `CCOC(=O)C1=C(COCCN)NC(C)=C(C(=O)OC)C1c1ccccc1Cl` (stereo not given) [Amlodipine besylate]: the startle was 0.141. As for `CC(C)c1ccc2oc3nc(N)c(C(=O)O)cc3c(=O)c2c1` [Amlexanox], the startle worked out at 2.27.

As to `CCc1ccc(CCOc2ccc(CC3SC(=O)NC3=O)cc2)nc1` (stereo not given) [Pioglitazone hydrochloride], the startle is -4.69. As for `NS(=O)(=O)c1cc(C(=O)O)c(NCc2ccco2)cc1Cl` [Furosemide], the startle is -3.94. Next, `Cc1nc(Nc2ncc(C(=O)Nc3c(C)cccc3Cl)s2)cc(N2CCN(CCO)CC2)n1` [Dasatinib]: -0.00442; `Nc1nc2[nH]cc(CCc3ccc(C(=O)N[C@@H](CCC(=O)O)C(=O)O)cc3)c2c(=O)[nH]1` [Pemetrexed]: -5.08; `CN(C)CC/C=C1/c2ccccc2COc2ccc(CC(=O)O)cc21` [Olopatadine hydrochloride]: 1.07. Turning to `C/C(O)=C(\C#N)C(=O)Nc1ccc(C(F)(F)F)cc1` [Teriflunomide], the startle is -2.62. Take `CCCN(CCC)S(=O)(=O)c1ccc(C(=O)O)cc1` [Probenecid]: the startle worked out at 0.405. On to `OCCOCCN1CCN(C2=Nc3ccccc3Sc3ccccc32)CC1` [Quetiapine hemifumarate], for which the startle is -0.888. As for `CN(C)CCC[C@@]1(c2ccc(F)cc2)OCc2cc(C#N)ccc21` [Escitalopram oxalate], the startle was -7.28. As for `CCN(Cc1ccncc1)C(=O)C(CO)c1ccccc1` (stereo not given) [Tropicamide], the startle was -6.79. Next, `COc1ccccc1OCCNCC(O)COc1cccc2[nH]c3ccccc3c12` (stereo not given) [Carvedilol]: 3.72; `COc1cc2nc(N3CCN(C(=O)c4ccco4)CC3)nc(N)c2cc1OC` [Prazosin hydrochloride]: 4.64. Take `Cc1nc(-c2ccc(OCC(C)C)c(C#N)c2)sc1C(=O)O` [Febuxostat]: the startle amounted to 3.79. Regarding `CCCN(CCc1cccs1)[C@H]1CCc2c(O)cccc2C1` [Rotigotine hydrochloride], the startle is -5.79. Regarding `N#Cc1ccc(C(c2ccc(C#N)cc2)n2cncn2)cc1` [Letrozole], the startle is 6.54. Next, `O=C(c1ccc(OCCN2CCCCC2)cc1)c1c(-c2ccc(O)cc2)sc2cc(O)ccc12` [Raloxifene hydrochloride]: 2.55. Next, `CCOc1nc2cccc(C(=O)O)c2n1Cc1ccc(-c2ccccc2-c2noc(=O)[nH]2)cc1` [Azilsartan]: 3.25; `CCOC(=O)[C@H](CCc1ccccc1)N[C@H]1CCc2ccccc2N(CC(=O)O)C1=O` [Benazepril hydrochloride]: -0.0488; `CC(=O)O[C@]1(C(C)=O)CC[C@H]2[C@@H]3C=C(C)C4=CC(=O)CC[C@]4(C)[C@H]3CC[C@@]21C` [Megestrol Acetate]: -12.5. Consider `CN1CC2c3ccccc3Oc3ccc(Cl)cc3C2C1` (stereo not given) [Asenapine maleate], for which the startle was -6.16. `OC(CNCC(O)C1CCc2cc(F)ccc2O1)C1CCc2cc(F)ccc2O1` (stereo not given) [Nebivolol hydrochloride]: the startle was -4.81. `CC(C)(C#N)c1cc(Cn2cncn2)cc(C(C)(C)C#N)c1` [Anastrozole]: the startle is -0.0231. For the compound `CO[C@H]1/C=C/O[C@@]2(C)Oc3c(C)c(O)c4c(O)c(c5c(nc6cc(C)ccn65)c4c3C2=O)NC(=O)/C(C)=C\C=C\[C@H](C)[C@H](O)[C@@H](C)[C@@H](O)[C@@H](C)[C@H](OC(C)=O)[C@@H]1C` [Rifaximin], the startle came to 1.18. With `Cc1ccc(N(CC2=NCCN2)c2cccc(O)c2)cc1` [Phentolamine Mesylate], the startle was -2.8. Regarding `CN1CC(=O)N2[C@H](c3ccc4c(c3)OCO4)c3[nH]c4ccccc4c3C[C@@H]2C1=O` [Tadalafil], the startle is 8.43. Next, `Clc1ccc(COC(Cn2ccnc2)c2ccc(Cl)cc2Cl)c(Cl)c1` (stereo not given) [Miconazole nitrate]: 5.64; `Cc1ccc(NC(=O)c2ccc(CN3CCN(C)CC3)cc2)cc1Nc1nccc(-c2cccnc2)n1` [Imatinib mesylate]: 5.71. For the compound `CN1CCC[C@@H]1Cc1c[nH]c2ccc(CCS(=O)(=O)c3ccccc3)cc12` [Eletriptan hydrobromide], the startle stood at 0.814. Turning to `CCCc1nc(C(C)(C)O)c(C(=O)O)n1Cc1ccc(-c2ccccc2-c2nnn[nH]2)cc1` [Olmesartan], the startle is 8.5. As for `COc1c(C)c2c(c(O)c1C/C=C(\C)CCC(=O)OCCN1CCOCC1)C(=O)OC2` [Mycophenolate mofetil], the startle worked out at 3.22.

As for `Cc1nnc(C(C)C)n1C1C[C@H]2CC[C@@H](C1)N2CC[C@H](NC(=O)C1CCC(F)(F)CC1)c1ccccc1` (stereo in doubt) [Maraviroc], the startle is -4.84. In the case of `CN1CC[C@@H](NC(=O)Nc2ccc(C#N)cc2)C[C@@H]1c1nc2ccccc2[nH]1`, the startle was -4.15. As for `CCN(CC)CCNC(=O)c1c(C)[nH]c(/C=C2\C(=O)Nc3ccc(F)cc32)c1C` [Sunitinib malate], the startle is -2.14. As for `CC(c1cc2ccccc2s1)N(O)C(N)=O` (stereo not given) [Zileuton], the startle was -0.862. For the compound `O=C(Nc1c(Cl)cncc1Cl)c1ccc(OC(F)F)c(OCC2CC2)c1` [Roflumilast], the startle is 3.93.
